Test results published in PubChem BioAssay.
For part of these data: Potency and affinity values are given separately. Active and inactive are the calls of the source.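 The calls were made as follows, unless noted: active = compound raising the membrane signal above positive-control mean plus 3 SD in both repeats, and a primary screen hit; inactive = the rest.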

Tests used:
[1] = tested on: TRPC4 beta (transient receptor potential cation channel C4), mouse; experiment: TRPC4 cation channel opening, retest – cell-based, Fluo4 calcium, HEK293 TRPC4beta/mu-opioid, duplicates, 10 µM, confirmation (AID 2426;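 active = fluorescence ratio normalized to control raised more than 50% in primary screen plus both repeat runs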); settings: Fluo4 calcium fluorescence, at 10 µM; hits give high values
[2] = tested on: transient receptor potential cation channel C4 beta (TRPC4), mouse; experiment: TRPC4 cation channel opening, second retest – cell-based, second round, Fluo4, HEK293 TRPC4beta/mu-opioid, 1 µM, confirmation (AID 2461;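 active = primary screen active and over 50% activation in each of two duplicate runs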); settings: Fluo4 calcium fluorescence, at 1 µM; hits give high values
[3] = tested on: TRPC4 (transient receptor potential cation channel C4 beta), mouse; experiment: potentiation of DAMGO EC20 TRPC4 response – cell-based, second round, Fluo-4, HEK293 TRPC4beta/mu-opioid, 1 µM, confirmation (AID 2554;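 active = primary screen hit whose fluorescence ratio, in both repeats, exceeds the weak agonist control mean by 3 SD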); settings: DAMGO EC20, Fluo-4 calcium flux, at 1 µM; hits give high values
[4] = tested on: TRPC4 beta (transient receptor potential cation channel C4), mouse; experiment: potentiation of DAMGO EC20 TRPC4 response – cell-based, Fluo-4, HEK293 TRPC4beta/mu-opioid, confirmation (AID 2555;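 active = primary screen hit whose calcium fluorescence ratio, in both repeats, exceeds the weak agonist control mean by 3 SD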); settings: DAMGO EC20, Fluo-4 calcium flux, at 10 µM; hits give high values
[5] = molecular target: Short transient receptor potential channel 4 (Mus musculus) (UniProt Q9QUQ5); experiment: blockers of DAMGO-evoked TRPC4 calcium flux – cell-based, Fluo4, HEK293 TRPC4beta/mu-opioid, confirmation (AID 2636;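 active = calcium signal cut by more than 3 SD below the full-agonist control yet still positive, in both repeats and the earlier primary screen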); settings: at 10 µM; hits give high values
[6] = molecular target: Short transient receptor potential channel 4 (Mus musculus) (UniProt Q9QUQ5); experiment: blockers of DAMGO-evoked TRPC4 calcium flux – cell-based, second round, Fluo4, HEK293 TRPC4beta/mu-opioid, 1 µM, confirmation (AID 2637;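 active = calcium signal ratio cut to more than 3 SD under the fully stimulated control mean yet still positive, in both repeats and the primary screen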;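 as to inhibition: percent of integrated ratio relative to wells lacking test compound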); settings: at 1 µM; hits give high values
[7] = molecular target: Short transient receptor potential channel 4 (Mus musculus) (UniProt Q9QUQ5); experiment: calcium entry via TRPC4 opening agents – cell-based, HEK293 TRPC4/mu-opioid, Fluo-4 calcium, dose response (AID 434937;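 active = primary screen activator hit with a dose response curve and TRPC4 channel activation at any tested dose; inactive = no activation, no dose response, or not a primary hit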)
[8] = molecular target: Short transient receptor potential channel 4 (Mus musculus) (UniProt Q9QUQ5); experiment: potentiation of DAMGO-evoked TRPC4 calcium signal – cell-based, HEK293 TRPC4/mu-opioid, Fluo-4 calcium, EC20 DAMGO, dose response (AID 434941;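 active = earlier screen potentiator hit that boosts the TRPC4 ion channel at some dose, with a dose response; inactive = no potentiation, no dose response, or not a prior hit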;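 also: calcium entry triggered by an EC20 dose of DAMGO at the co-expressed mu-opioid receptor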)
[9] = molecular target: Short transient receptor potential channel 6 (Mus musculus) (UniProt Q61143); experiment: TRPC6 blockade by TRPC4 inhibitor hits – cell-based, HEK293, membrane potential dye, duplicate, selectivity assay for TRPC4 inhibitor project, confirmation (AID 434948;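 active = active in primary screen and both duplicates, each dropping signal beyond three positive-control SD with fluorescence still positive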); settings: HEK293 TRPC6, membrane potential dye fluorescence, at 10 µM, stimulated with maximal-effect acetylcholine; hits give high values
[10] = molecular target: Short transient receptor potential channel 6 (Mus musculus) (UniProt Q61143); experiment: TRPC6 opening by TRPC4 activator hits – cell-based, HEK293, membrane potential dye, duplicate, selectivity assay for TRPC4 activator project, confirmation (AID 434950;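 active = membrane potential signal rise above negative control mean plus 3 SD in both duplicates, also active in the earlier TRPC4 screen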); settings: HEK293 TRPC6, membrane potential fluorescence, at 10 µM; activation: hits give high values; outcome: activation
[11] = molecular target: Short transient receptor potential channel 6 (Mus musculus) (UniProt Q61143); experiment: positive modulators of mouse TRPC6 channel – HEK293 cells, membrane potential dye, duplicate, selectivity assay for TRPC4 potentiator project, confirmation (AID 434952); settings: HEK293 TRPC6, membrane potential dye fluorescence, at 10 µM, maximal acetylcholine added after compound; hits give high values
[12] = molecular target: Short transient receptor potential channel 4 (Mus musculus) (UniProt Q9QUQ5); experiment: calcium flux activators in TRPC4/5HT1a cells, counter-screen for TRPC4 activator project, cell-based, second counter screen, HEK293 TRPC4/5HT1a, Fluo-4 (AID 434977;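 active = calcium signal rise above buffer-control mean plus 5 SD in both duplicates, and also a hit in the primary screen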); settings: Fluo-4 calcium flux, at 10 µM; hits give high values
[13] = serotonin-gated TRPC4 signal block – cell-based, second counter screen, HEK293 TRPC4/5HT1a, Fluo-4, counter-screen for TRPC4 inhibitor project, confirmation (AID 434978;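 active = primary screen active whose calcium signal fell more than 3 SD beyond the full-serotonin control mean in both duplicate plates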;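 as to outcome: serotonin given first at submaximal then at maximal dose after compound preincubation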); settings: Fluo-4 calcium flux, at 10 µM, serotonin added to trigger calcium flux; hits give high values
[14] = tested on: TRPC4 (mouse), co-expressed with 5HT1a in HEK293; experiment: enhancement of serotonin-evoked TRPC4 response – cell-based, second counter screen, HEK293 TRPC4/5HT1a, Fluo-4, counter-screen for TRPC4 potentiator project, confirmation (AID 434979;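 active = signal rise over 3 SD above mean of control wells given weak agonist, in both repeats and first screen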); settings: Fluo-4 calcium flux, at 10 µM, serotonin added at its EC20 dose; hits give high values
[15] = nonspecific calcium rise without TRPC4 – cell-based, HEK293 mu-opioid receptor line, counter-screen for TRPC4 activator project, confirmation (AID 449723;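 active = hit in primary screen, with calcium signal over 5 SD above buffer well mean in both duplicates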;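 also: counter screen cells carry the mu-opioid receptor alone and lack TRPC4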); settings: HEK293 mu-opioid cells, Fluo-4 calcium fluorescence, at 10 µM; hits give high values
[16] = nonspecific potentiation of DAMGO calcium response – cell-based, HEK293 mu-opioid receptor line, counter-screen for TRPC4 allosteric potentiator project, confirmation (AID 449724;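 active = calcium signal rise more than 3 SD above the low-dose agonist control mean, in both duplicate plates and the primary screen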); settings: HEK293 mu-opioid receptor cells, Fluo-4 calcium flux, at 10 µM, compound added before EC20 DAMGO stimulus; hits give high values

Measured: inhibition

Short transient receptor potential channel 6 (Mus musculus), sequence (Q61143 whole entry, looked up): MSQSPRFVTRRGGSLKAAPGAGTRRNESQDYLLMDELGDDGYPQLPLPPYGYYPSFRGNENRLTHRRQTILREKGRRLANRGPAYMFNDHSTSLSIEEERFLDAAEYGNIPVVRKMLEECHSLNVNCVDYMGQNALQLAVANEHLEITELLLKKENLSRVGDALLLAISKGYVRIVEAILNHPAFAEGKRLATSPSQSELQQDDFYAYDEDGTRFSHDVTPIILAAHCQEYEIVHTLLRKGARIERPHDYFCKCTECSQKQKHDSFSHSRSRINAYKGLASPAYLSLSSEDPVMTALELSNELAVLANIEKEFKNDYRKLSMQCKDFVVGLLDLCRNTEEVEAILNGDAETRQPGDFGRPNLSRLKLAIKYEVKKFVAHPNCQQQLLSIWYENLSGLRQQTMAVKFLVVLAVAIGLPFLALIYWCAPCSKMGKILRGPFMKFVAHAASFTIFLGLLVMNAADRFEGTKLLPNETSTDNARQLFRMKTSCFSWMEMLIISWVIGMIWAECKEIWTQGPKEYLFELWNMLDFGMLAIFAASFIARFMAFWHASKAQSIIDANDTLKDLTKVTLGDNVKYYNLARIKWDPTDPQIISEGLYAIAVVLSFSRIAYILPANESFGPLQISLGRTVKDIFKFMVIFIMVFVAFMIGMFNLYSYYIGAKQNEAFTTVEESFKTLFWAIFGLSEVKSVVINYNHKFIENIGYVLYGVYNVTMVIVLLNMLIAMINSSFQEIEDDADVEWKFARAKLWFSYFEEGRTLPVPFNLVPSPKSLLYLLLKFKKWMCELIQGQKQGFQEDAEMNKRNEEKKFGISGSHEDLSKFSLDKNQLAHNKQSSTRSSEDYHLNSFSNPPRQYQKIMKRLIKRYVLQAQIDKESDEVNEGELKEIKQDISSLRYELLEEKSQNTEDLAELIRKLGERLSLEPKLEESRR
Short transient receptor potential channel 4 (Mus musculus), sequence (Q9QUQ5 whole entry, looked up): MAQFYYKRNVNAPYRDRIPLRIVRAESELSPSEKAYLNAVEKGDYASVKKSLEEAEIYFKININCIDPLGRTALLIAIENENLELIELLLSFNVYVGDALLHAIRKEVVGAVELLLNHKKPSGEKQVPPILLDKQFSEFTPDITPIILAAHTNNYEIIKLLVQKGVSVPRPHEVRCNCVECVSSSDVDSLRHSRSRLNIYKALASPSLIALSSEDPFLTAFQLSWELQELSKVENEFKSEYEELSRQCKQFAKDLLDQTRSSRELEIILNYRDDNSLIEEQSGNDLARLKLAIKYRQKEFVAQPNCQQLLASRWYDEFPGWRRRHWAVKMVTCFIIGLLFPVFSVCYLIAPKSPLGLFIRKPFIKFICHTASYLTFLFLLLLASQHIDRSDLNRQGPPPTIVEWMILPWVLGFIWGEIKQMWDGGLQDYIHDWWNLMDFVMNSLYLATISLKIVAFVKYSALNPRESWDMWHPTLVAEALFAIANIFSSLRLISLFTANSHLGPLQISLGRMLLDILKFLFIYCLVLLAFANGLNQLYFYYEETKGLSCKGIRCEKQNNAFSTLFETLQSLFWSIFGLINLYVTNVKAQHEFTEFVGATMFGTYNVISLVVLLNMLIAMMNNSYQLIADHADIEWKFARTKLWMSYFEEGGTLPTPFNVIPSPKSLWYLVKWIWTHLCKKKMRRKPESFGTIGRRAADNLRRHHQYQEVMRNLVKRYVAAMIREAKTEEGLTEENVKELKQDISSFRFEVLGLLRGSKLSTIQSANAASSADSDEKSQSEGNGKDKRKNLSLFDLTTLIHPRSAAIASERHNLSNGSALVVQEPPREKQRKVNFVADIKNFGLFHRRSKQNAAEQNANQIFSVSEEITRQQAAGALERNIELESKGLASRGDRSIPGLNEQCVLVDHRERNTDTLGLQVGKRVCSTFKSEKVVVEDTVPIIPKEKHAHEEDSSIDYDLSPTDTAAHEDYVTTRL

NC(=O)c1nsc(C(=O)N(Cc2ccc(F)cc2)C(C(=O)NCC2CCCO2)c2ccc(O)cc2)c1N (stereo not given)
active: [5] 77% | [13] 25.6%
inactive: all other assays above

FC(F)Oc1ccccc1NC(=S)Nc1cccc(Cl)c1Cl
active: [5] 77% | [6] 45%
inactive: all other assays above

COc1ccc(C2NC(C(=O)O)Cc3c2[nH]c2ccccc32)cc1CN1CCN(c2ccc(F)cc2)CC1 (stereo not given)
active: [5] 58% | [13] 41.6%
inactive: all other assays above

Cc1cc(-c2csc3ncnc(N4CCN(C)CC4)c23)cc(C)c1C
active: [5] 84% | [6] 49% | [13] 16.6%
inactive: all other assays above

S=C(Nc1ccccc1)Nc1cc(Cl)ccc1Oc1ccccc1
active: [5] 78% | [13] 40.2%
inactive: all other assays above

Cc1cc(-c2cn3ccccc3n2)c(C)n1-c1ccccc1
active: [5] 101% | [6] 40%
inactive: all other assays above

Cc1ccc(-n2cccn2)c(CN2CCCC(C(=O)c3ccc4c(c3)OCO4)C2)c1 (stereo not given)
active: [5] 53% | [9] 28% | [13] 38%
inactive: all other assays above

CCOc1cc(CNCCCN2CCOCC2)cc(Br)c1OCC(=O)Nc1cccc(C(F)(F)F)c1
active: [5] 101% | [6] 40% | [13] 30.5%
inactive: all other assays above

CCOC(=O)c1cc(C#N)c(N2CCCCC2)nc1-c1ccccc1
active: [5] 93%
inactive: all other assays above

Fc1cccc(Nc2c3c(nc4ccccc24)CCC3)c1
active: [5] 96% | [13] 14.9%
inactive: all other assays above

CCOC(=O)c1c(NC(=O)/C=C/C(=O)O)sc(C)c1-c1ccc(C(C)(C)C)cc1
active: [13] -6.26%
inactive: all other assays above

COC(=O)c1c(NC(=O)CSc2ncn[nH]2)sc(C)c1C
active: [5] 67%
inactive: all other assays above

COc1ccccc1N1CCN(CCCNC(=O)Nc2ccccc2)CC1
active: [5] 95% | [6] 61% | [13] 22.6%
inactive: all other assays above

CCCOc1ccc(-c2nc(SCc3ccccc3)[nH]c(=O)c2C#N)cc1OC
active: [5] 66%
inactive: all other assays above

CC(=O)C1=C(O)C(=O)N(Cc2ccccc2)C1c1ccc([N+](=O)[O-])cc1 (stereo not given)
active: [5] 95% | [6] 61% | [13] 34.5%
inactive: all other assays above

COc1ccc(/C=C/C(=O)Oc2cc(O)cc(O)c2)cc1
active: [5] 96% | [13] 27.4%
inactive: all other assays above

Oc1ccc(CN2CCCCC2)nc1-c1ccccc1
active: [5] 92% | [6] 43% | [13] 31.7%
inactive: all other assays above

COc1cccc(C(=O)C2CCCN(Cc3cccn3-c3ccccn3)C2)c1 (stereo not given)
active: [5] 44% | [9] 38% | [13] 35.6%
inactive: all other assays above

Cc1ccc(NC(=S)N(CCCN(C)C)Cc2cc3cc4c(cc3[nH]c2=O)OCO4)c(C)c1
active: [5] 96% | [6] 70% | [13] 14.4%
inactive: all other assays above

Cc1cccc(C)c1-n1cccc1/C=C1\SC(=S)N(c2cccc(C(=O)O)c2)C1=O
active: [5] 89% | [13] 23.2%
inactive: all other assays above

O=c1oc2ccccc2c(Nc2ccccc2)c1CN1CCCCC1
active: [5] 84% | [6] 46%
inactive: all other assays above

CCOCc1cn(CC(=O)c2ccc(Cl)cc2)c(C)nc1=N
active: [5] 97% | [6] 72% | [13] 13%
inactive: all other assays above

CCCCNc1nc(-c2ccccc2)c(C(=O)OCC)cc1C#N
active: [5] 94% | [13] 15%
inactive: all other assays above

CCOCCCNCc1cc(Br)ccc1OCc1ccccc1
active: [5] 94% | [6] 49% | [9] 28% | [13] 16.2%
inactive: all other assays above

Cc1ccc(Nc2cc(C)nc3c(C)cccc23)cc1
active: [6] 54% | [9] 22% | [13] 35.3%
inactive: all other assays above

Cc1ncsc1CCOC(=O)c1cccc([N+](=O)[O-])c1
active: [5] 83% | [6] 49% | [13] 40%
inactive: all other assays above

COc1cc(CN(C)CC2CCCN(CCc3ccccc3F)C2)cc(Cl)c1OC (stereo not given)
active: [5] 93% | [13] 0.1%
inactive: all other assays above

CN1CCN(c2ccc(NC(=O)c3ccc(Br)o3)cc2)CC1
active: [5] 91% | [6] 46%
inactive: all other assays above

Cc1ccc2cc(CN(CCCN3CCOCC3)C(c3nnnn3Cc3ccco3)C(C)C)c(=O)[nH]c2c1C (stereo not given)
active: [5] 98% | [6] 72%
inactive: all other assays above

O=C(CCN1CCc2ccccc2C(O)(c2ccccc2)C1)c1ccc2c(c1)OCCO2 (stereo not given)
active: [13] 39.2%
inactive: all other assays above
